Source: PubChem BioAssay (NCATS)
Where “and” joins values, the source holds several entries; their conditions need not be identical. Equal values may be shown once. Calls of active or inactive are those of the source. Unless noted, calls come from the whole dose curve; as a rule, active = well fitted curve in the direction sought with a large enough effect; inconclusive = small, poorly fitted or top-dose-only effect, or another doubt; inactive = no such curve, though single readings can be large; an effect the other way counts as inactive or inconclusive.

Assays:
[1] = target: D(1A) dopamine receptor (Homo sapiens) (UniProt P21728); experiment: HTS Assay for Allosteric Agonists of the Human D1 Dopamine Receptor: Primary Screen for Potentiators (AID 488982); note: 0% is about no effect
Summary of the method: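 Tetracycline-induced HEK293 Trex D1 cells with forced coupling to calcium, loaded with no-wash calcium dye; kinetic fluorescence read 180 s after compound addition for agonism, then a further 180 s after an EC20 dopamine challenge for potentiation.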

[2] = target: D(1A) dopamine receptor (Homo sapiens) (UniProt P21728); experiment: HTS Assay for Allosteric Agonists of the Human D1 Dopamine Receptor: Primary Screen for Antagonists (AID 488983);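 note: calcium flux response to an EC80 dopamine challenge measured with no-wash dye; nearly all actives have a fitted effect of over 65% in size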; note: potency is the fitted concentration of half-maximal effect
Summary of the method: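 Calcium-flux read-out in inducible HEK293 T-REx cells expressing D1, dye-loaded 30–90 min at room temperature. Kinetic reads: 180 s after compound (agonist phase), then 180 s after an EC80 dopamine challenge.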

[3] = Validation screen for small molecules that induce genotoxicity in human embryonic kidney (HEK293T) cells expressing luciferase-tagged ELG1 (AID 493106); note: 0% is about no effect
Summary of the method: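 ELG1-luciferase reporter readout (ONE-Glo, 30 min, room temperature) after 16 hr compound treatment at 37 °C of HEK293T cells at 2,000 per well. Rising luminescence flags genotoxic stress.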

[4] = target: ATPase family AAA domain-containing protein 5 (Homo sapiens) (UniProt Q96QE3); experiment: Validation screen for small molecules that inhibit ELG1-dependent DNA repair in human embryonic kidney (HEK293T) cells expressing luciferase-tagged ELG1 (AID 493107); note: nearly all actives have a fitted effect of over 70% in size; note: potency is the fitted concentration of half-maximal effect
Summary of the method: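 Luciferase read-out, ONE-Glo, 30 min at room temperature, follows 16 h co-exposure at 37 C of compound and the DNA-damaging agent 5-fluorouridine. Cells: HEK293T with ELG1-luciferase fusion, 2,000 per well, DMSO as vehicle.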

[5] = target: Thyrotropin-releasing hormone receptor (Homo sapiens) (UniProt P34981); experiment: qHTS for Small Molecule Agonists and Allosteric Enhancers of Human TRH Receptor: Validation Screen for Agonists (AID 493127;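 active = calcium activation more than 3 SD above the typical response in the agonist read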;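 note: intracellular calcium rise by fluo-8 fluorescence before TRH EC20 addition; 0% is about no effect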); conditions: TRH receptor agonist cell assay; at 2 µM; stronger effect = higher value
Summary of the method: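 Compound-evoked intracellular calcium release in fluo-8-loaded TRHR cells, read kinetically on FDSS (Ex 480/Em 530, 1 s/cycle) after 23 nL pintool transfer. Agonist phase preceded 10 nM TRH EC20 addition.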

[6] = Nrf2 qHTS screen for inhibitors: Validation (AID 493153; active = well fitted inhibition curve with a large enough effect in the main read-out, with a control signal flat, not every such curve was filed as active; inconclusive = small, poorly fitted or top-dose-only effect, or effect the other way, or a change in a side signal; inactive = no such curve, though single readings can be large or run the other way); conditions: viability change: measured here: cytotoxicity max response
Summary of the method: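 Concentration-response on A549 ARE_Fluc reporter cells exposed 18-24 h at 37 C, 5% CO2. Cytotoxicity read first by CellTiter-Fluor fluorescence (Ex 405/Em 525), then Nrf2 inhibition by BugLite luminescence after 15 min.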

[7] = qHTS for Inhibitors of Cell Surface uPA Generation: Validation Assay (AID 493164);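 note: RAW 264.7 macrophage cells exposed to compound for 18 h; 0% is about no effect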
Summary of the method: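 ATP-Lite luminescence read-out: ATP remains high when uPA activity-dependent LF translocation into the cytoplasm is blocked. RAW 264.7 cells, 18 h compound exposure at 37 C; 7-point titration, 2.45 nM to 38.3 uM final.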

[8] = target: Galactokinase (Homo sapiens) (UniProt P51570); experiment: qHTS Validation Assay for Inhibitors of Human Galactokinase (GALK) (AID 493189); note: 0% is about no effect
Summary of the method: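 GALK (5 nM) with 35 uM ATP and 100 uM galactose in HEPES pH 8.0 with MgCl2, NaCl, DTT and BSA. Reaction ran 1 h at room temperature. Residual ATP read by Kinase-Glo Plus luminescence.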

[9] = Validation screen for small molecules that induce DNA re-replication in SW480 colon adenocarcinoma cells (AID 504364); note: 0% is about no effect
Summary of the method: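 Image-based DNA content read-out: Hoechst stain 40 min, total nuclear fluorescence intensity (ex 405 nm, em 500-530 nm) after 48 h compound exposure of 250 SW480 cells/well at 37 C, 5% CO2, versus DMSO vehicle.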

[10] = target: Peptidyl-prolyl cis-trans isomerase NIMA-interacting 1 (Homo sapiens) (UniProt Q13526); experiment: qHTS Validation Assay to Find Inhibitors of Pin1 (AID 504536; active = well fitted inhibition curve with a large enough effect in the polarisation, with a control signal flat, not every such curve was filed as active; inconclusive = small, poorly fitted or top-dose-only effect, or effect the other way; the % refers to the polarisation;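 note: 0% = full Pin1 enzyme wells and -100% = no-enzyme wells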)
Summary of the method: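 Fluorescence polarization competition: compounds (titration) displace HiFluor-488-labeled Pin1-1b peptide from Pin1 (0.3 uM final) in pH 7.5 HEPES buffer with DTT, 10 min at room temperature; %Activity normalized to no-enzyme wells, curves fitted.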

[11] = target: Phosphoglycerate kinase, glycosomal (Trypanosoma brucei brucei) (UniProt P07378); experiment: qHTS Validation Assay to Find Inhibitors of Phosphoglycerate Kinase (AID 504547);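 note: control wells lack PGK and mark full inhibition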
Summary of the method: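 Compounds are pinned into the substrate/PGK mixture, and GAPDH (100nM final) is added to start the reaction by producing 1,3-BPG. After 60 minutes at room temperature, Kinase-Glo Plus is added and luminescence is measured 10 minutes later.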

[12] = target: phosphoglycerate mutase (Leishmania major) (UniProt Q4Q090); experiment: qHTS Validation Assay to Find Inhibitors of Phosphoglycerate Mutase (AID 504548);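 note: end-point luminescence from Kinase-GloPlus after the PGAM reaction; series mostly up to about 58 µM; % is set by controls: 0 for no effect and ±100 for the full control effect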
Summary of the method: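 Inhibition of L. major PGAM was assessed by Kinase-GloPlus luminescence following a 45-minute room-temperature reaction with enzyme at 1.25nM final.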

[13] = Inducers of the Endoplasmic Reticulum Stress Response (ERSR) in human glioma: Validation (AID 504836); note: 0% is about no effect
Summary of the method: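 Stably transfected U87-MG glioma cells carrying a GRP78-based luciferase sensor; 16 h compound incubation. Luminescence end-point read 10 min after Bright-Glo addition at room temperature.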

[14] = target: Ubiquitin carboxyl-terminal hydrolase 1 (Homo sapiens) (UniProt O94782); experiment: Inhibitors of USP1/UAF1: Pilot qHTS (AID 504865);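 note: rhodamine fluorescence freed from ubiquitin-rhodamine substrate followed over time; top concentration of the series differs between compounds; % is set by controls: 0 for no effect and ±100 for the full control effect; nearly all actives have a fitted effect of over 35% in size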
Summary of the method: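 USP1/UAF1 complex at 1 nM preincubated 15 min at room temperature with compound, then Ub-Rho substrate added at 150 nM final. Fluorescence (480/540 nm) read kinetically in 50 mM HEPES pH 7.8, 0.5 mM EDTA, 1 mM TCEP, 0.1 mg/ml BSA, 0.01% Tween-20.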

[15] = qHTS for Inhibitors of ATXN expression: Validation of Cytotoxic Assay (AID 588349); note: % is set by controls: 0 for no effect and ±100 for the full control effect
Summary of the method: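 Cytotoxicity counter-screen: ATP-based luminescent viability (CellTiter Glo) after 72 hr exposure of HEK293 cells to a compound titration at 37 degrees C.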

[16] = qHTS for Inhibitors of ATXN expression: Validation (AID 588378); note: nearly all actives have a fitted effect of over 75% in size; note: potency is the fitted concentration of half-maximal effect
Summary of the method: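 HEK293 cells carrying ATXN2-firefly luciferase reporter, treated with compound 24 h at 37 °C. Viability read first by CellTiter-Fluor (405/525 nm), then reporter expression by Bright-Glo luminescence; controls were a known ATXN2 expression inhibitor and a luciferase inhibitor.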

[17] = target: DNA dC->dU-editing enzyme APOBEC-3G (Homo sapiens) (UniProt Q9HC16); experiment: qHTS for inhibitors of Vif-A3G interactions: Validation (AID 588379); note: 0% is about no effect
Summary of the method: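 Yellow fluorescence (Ex 488, Em 500-530) of Vif-coexpressing HeLa A3G-eYFP cells, scanned by Acumen cytometer, reports blocked A3G degradation. Cells plated at 700/well overnight at 37 deg C before compound addition, then a further overnight compound incubation at 37 deg C.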

[18] = target: Tyrosyl-DNA phosphodiesterase 1 (Homo sapiens) (UniProt Q9NUW8); experiment: Confirmation Assay for Inhibitors of Tyrosyl-DNA Phosphodiesterase (TDP1) (AID 489007); conditions: recombinant human TDP1 enzymatic activity, dose-response; note: potency is the fitted concentration of half-maximal effect; nearly all actives have a fitted effect of over 40% in size
Summary of the method: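 AlphaScreen assay of tyrosine-FITC cleavage from a biotinylated DNA substrate (15 nM) by E. coli-expressed human Tdp1 (1 nM). Sequence: compound preincubation 15 min, reaction 5 min, bead detection 10 min, all at room temperature. No-enzyme wells give maximum signal.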

[19] = target: ATP-dependent 6-phosphofructokinase (Trypanosoma brucei brucei) (UniProt O15648); experiment: qHTS Assay to Find Inhibitors of T. brucei phosphofructokinase: hit validation (AID 492961); note: potency is the fitted concentration of half-maximal effect
Summary of the method: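 Inhibition of parasite PFK is measured as reduced ADP formation, quantified via luciferase after ATP depletion. Assay used 0.1 mM ATP, 0.5 mM F6P, 1.25 nM enzyme, 45 min incubation.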

[20] = target: Estrogen receptor (Homo sapiens) (UniProt P03372); experiment: qHTS assay for small molecule antagonists of estrogen receptor alpha signaling (AID 588513; active = well fitted curve in the direction sought with a large enough effect in the signal ratio, with a control signal flat, not every such curve was filed as active; inconclusive = small, poorly fitted or top-dose-only effect, or effect the other way, or a change in a side signal; inactive = no such curve, though single readings can be large or run the other way; the % refers to the signal ratio; note: potency is the fitted concentration of half-maximal effect)
Summary of the method: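 ER-alpha-UAS-bla GripTite HEK 293 cells in 2% charcoal/dextran-treated FBS medium; compounds titrated (1:2, duplicate), then stimulated with 0.5 nM 17-beta-estradiol for 18 h at 37C. CCF4 beta-lactamase fluorescence; Hill-fit IC50 and efficacy.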

Sequence of Thyrotropin-releasing hormone receptor (Homo sapiens) (P34981 whole entry, looked up): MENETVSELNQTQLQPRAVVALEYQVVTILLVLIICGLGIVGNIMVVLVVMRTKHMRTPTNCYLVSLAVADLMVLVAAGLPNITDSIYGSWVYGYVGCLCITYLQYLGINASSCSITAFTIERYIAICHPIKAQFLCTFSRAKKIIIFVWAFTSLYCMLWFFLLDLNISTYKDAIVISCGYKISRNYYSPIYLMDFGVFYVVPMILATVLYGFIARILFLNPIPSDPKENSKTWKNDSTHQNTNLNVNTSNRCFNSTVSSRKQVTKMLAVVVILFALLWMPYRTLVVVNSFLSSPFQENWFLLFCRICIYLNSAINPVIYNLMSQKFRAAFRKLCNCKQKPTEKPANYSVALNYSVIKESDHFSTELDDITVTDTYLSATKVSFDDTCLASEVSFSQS
Sequence of Ubiquitin carboxyl-terminal hydrolase 1 (Homo sapiens) (O94782 whole entry, looked up): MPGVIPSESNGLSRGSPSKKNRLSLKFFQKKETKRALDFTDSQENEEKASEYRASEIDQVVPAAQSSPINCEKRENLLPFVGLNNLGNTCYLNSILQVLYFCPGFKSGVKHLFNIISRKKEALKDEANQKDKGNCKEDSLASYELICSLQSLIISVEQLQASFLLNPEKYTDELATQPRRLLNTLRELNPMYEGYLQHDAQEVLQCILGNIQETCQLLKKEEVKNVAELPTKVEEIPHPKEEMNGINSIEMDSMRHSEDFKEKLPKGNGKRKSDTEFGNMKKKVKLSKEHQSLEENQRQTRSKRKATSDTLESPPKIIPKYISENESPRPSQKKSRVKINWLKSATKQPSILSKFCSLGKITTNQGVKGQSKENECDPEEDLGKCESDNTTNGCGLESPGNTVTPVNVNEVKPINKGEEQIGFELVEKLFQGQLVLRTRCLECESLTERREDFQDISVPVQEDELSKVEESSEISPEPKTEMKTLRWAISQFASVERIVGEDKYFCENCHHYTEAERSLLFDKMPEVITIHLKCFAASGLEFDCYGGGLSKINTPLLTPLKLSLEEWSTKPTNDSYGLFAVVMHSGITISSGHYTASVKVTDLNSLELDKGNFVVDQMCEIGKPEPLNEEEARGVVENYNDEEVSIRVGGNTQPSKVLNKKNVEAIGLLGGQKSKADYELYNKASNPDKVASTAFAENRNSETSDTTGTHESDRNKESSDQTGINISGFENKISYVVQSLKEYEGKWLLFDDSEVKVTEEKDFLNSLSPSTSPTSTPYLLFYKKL
Sequence of DNA dC->dU-editing enzyme APOBEC-3G (Homo sapiens) (Q9HC16 whole entry, looked up): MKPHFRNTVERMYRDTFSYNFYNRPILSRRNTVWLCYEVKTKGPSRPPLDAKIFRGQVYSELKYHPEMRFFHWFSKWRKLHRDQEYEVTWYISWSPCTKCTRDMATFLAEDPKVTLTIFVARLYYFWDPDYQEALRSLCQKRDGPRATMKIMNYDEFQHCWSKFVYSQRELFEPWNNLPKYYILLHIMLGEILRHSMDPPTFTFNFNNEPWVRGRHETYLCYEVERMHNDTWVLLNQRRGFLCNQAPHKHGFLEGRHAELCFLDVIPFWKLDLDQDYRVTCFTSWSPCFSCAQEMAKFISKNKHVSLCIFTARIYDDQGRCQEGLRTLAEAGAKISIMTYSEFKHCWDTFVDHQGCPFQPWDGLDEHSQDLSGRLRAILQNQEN
Sequence of D(1A) dopamine receptor (Homo sapiens) (P21728 whole entry, looked up): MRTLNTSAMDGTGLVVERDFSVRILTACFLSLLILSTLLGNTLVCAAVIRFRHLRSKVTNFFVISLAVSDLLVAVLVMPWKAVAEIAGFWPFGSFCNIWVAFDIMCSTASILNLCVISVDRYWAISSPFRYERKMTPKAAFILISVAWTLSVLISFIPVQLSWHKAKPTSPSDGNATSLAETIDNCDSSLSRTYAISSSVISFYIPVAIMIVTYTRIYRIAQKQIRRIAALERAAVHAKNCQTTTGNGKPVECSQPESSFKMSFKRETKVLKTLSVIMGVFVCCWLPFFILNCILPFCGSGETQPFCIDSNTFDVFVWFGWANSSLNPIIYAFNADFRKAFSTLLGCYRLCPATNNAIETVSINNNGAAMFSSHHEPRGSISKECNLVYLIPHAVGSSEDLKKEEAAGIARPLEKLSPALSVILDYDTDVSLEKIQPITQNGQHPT
Sequence of ATPase family AAA domain-containing protein 5 (Homo sapiens) (Q96QE3 whole entry, looked up, the tested form may be a part): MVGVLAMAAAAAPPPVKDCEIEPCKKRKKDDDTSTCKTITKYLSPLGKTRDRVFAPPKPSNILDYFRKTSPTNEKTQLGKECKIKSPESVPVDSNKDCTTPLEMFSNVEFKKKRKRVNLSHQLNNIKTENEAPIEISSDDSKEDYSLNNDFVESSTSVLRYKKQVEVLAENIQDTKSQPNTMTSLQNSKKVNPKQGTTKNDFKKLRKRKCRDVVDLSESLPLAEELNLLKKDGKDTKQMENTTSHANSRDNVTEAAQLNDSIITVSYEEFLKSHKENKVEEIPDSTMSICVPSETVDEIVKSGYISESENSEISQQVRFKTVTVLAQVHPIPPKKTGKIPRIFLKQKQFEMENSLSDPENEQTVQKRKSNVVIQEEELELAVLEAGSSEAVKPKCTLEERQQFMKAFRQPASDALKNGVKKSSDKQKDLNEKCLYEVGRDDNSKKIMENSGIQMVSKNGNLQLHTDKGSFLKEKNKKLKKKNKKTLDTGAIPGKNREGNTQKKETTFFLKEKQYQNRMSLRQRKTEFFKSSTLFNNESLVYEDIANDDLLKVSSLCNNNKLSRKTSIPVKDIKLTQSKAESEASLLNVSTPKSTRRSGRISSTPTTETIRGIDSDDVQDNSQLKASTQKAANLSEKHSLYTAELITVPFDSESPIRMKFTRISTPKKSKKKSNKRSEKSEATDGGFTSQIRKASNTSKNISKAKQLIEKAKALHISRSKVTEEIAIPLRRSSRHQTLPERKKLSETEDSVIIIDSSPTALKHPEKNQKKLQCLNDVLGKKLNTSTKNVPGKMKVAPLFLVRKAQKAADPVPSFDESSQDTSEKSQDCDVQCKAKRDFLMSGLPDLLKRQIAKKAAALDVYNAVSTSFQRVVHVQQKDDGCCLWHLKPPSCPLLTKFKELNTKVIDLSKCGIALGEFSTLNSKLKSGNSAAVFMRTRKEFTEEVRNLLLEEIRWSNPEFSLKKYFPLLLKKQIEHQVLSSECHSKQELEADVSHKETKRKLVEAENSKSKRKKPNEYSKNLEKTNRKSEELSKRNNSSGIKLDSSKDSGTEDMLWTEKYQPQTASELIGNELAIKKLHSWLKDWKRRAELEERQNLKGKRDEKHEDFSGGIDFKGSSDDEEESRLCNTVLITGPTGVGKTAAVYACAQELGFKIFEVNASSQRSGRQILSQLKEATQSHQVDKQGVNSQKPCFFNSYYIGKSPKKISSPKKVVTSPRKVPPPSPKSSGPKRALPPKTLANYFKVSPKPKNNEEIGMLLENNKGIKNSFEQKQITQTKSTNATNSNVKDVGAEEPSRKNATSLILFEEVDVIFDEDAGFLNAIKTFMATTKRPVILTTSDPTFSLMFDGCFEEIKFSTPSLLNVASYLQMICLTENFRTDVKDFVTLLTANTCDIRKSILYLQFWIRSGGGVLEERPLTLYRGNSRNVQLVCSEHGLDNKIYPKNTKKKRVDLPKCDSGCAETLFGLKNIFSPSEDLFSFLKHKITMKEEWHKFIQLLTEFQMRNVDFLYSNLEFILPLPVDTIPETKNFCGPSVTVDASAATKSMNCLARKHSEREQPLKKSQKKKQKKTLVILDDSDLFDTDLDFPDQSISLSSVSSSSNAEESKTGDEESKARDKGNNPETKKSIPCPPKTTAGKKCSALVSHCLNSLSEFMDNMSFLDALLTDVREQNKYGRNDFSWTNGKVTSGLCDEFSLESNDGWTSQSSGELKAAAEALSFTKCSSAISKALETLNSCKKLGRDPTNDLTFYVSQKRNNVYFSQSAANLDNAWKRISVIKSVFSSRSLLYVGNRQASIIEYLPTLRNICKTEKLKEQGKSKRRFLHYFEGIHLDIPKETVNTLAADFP
Sequence of Phosphoglycerate kinase, glycosomal (Trypanosoma brucei brucei) (P07378 whole entry, looked up): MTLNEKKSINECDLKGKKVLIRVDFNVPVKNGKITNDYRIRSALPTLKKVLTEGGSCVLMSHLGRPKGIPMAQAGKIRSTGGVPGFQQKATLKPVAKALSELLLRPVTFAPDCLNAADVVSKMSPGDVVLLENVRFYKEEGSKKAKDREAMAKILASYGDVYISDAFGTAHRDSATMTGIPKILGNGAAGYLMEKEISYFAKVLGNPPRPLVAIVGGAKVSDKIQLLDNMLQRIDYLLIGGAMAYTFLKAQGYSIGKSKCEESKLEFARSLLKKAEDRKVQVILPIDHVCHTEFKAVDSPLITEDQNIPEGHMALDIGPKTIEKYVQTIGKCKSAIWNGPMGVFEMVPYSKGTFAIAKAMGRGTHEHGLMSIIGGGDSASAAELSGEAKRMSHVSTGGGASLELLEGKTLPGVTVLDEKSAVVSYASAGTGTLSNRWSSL
Sequence of Peptidyl-prolyl cis-trans isomerase NIMA-interacting 1 (Homo sapiens) (Q13526 whole entry, looked up): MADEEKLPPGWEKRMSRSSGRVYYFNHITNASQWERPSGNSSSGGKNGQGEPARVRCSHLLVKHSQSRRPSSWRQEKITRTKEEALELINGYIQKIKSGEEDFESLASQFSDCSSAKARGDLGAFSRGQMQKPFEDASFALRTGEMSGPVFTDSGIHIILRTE
Sequence of Galactokinase (Homo sapiens) (P51570 whole entry, looked up): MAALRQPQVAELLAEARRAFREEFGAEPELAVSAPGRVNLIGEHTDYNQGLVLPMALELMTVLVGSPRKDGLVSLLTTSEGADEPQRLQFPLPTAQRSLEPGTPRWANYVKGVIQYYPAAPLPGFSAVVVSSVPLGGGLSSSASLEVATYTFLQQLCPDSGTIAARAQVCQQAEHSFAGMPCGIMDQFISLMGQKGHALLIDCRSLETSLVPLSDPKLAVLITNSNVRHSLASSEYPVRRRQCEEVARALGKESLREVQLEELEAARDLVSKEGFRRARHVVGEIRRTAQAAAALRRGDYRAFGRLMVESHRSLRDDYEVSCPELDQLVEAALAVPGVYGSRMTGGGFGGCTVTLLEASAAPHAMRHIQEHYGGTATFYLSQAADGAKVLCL

O=C(O)[C@@H]1CCN1
inactive: outcome [1] | Potency [2] | outcome [3] | Potency [4] | activation [5] 0.75% | outcome [6] | outcome [7] | outcome [8] | outcome [9] | outcome [10] | outcome [11] | outcome [12] | Potency [13] | Potency [14] | outcome [15] | Potency [16]
8.8%: viability change [6]

CCCN(CCC)[C@@H]1CCc2ccc(O)cc2C1
active: Potency [2] 10 µM
2.19%: viability change [6]
inactive: outcome [1] | outcome [3] | Potency [4] | activation [5] 0.938% | outcome [6] | outcome [7] | outcome [8] | outcome [9] | outcome [10] | outcome [11] | outcome [12] | Potency [13] | outcome [15] | Potency [16] | outcome [17]

O=C(O)Cc1cnc[nH]1
-0.284%: viability change [6]
inactive: outcome [1] | Potency [2] | outcome [3] | Potency [4] | activation [5] 0.875% | outcome [6] | outcome [7] | outcome [8] | outcome [9] | outcome [10] | outcome [11] | outcome [12] | Potency [13] | outcome [15] | Potency [16]

NC1CCc2cc(O)c(O)cc2C1 (stereo not given)
active: Potency [2] 0.0891 µM
inactive: outcome [1] | outcome [3] | Potency [4] | activation [5] 0.75% | outcome [6] | outcome [7] | outcome [8] | outcome [9] | outcome [10] | outcome [11] | outcome [12] | Potency [13] | Potency [14] | outcome [15] | Potency [16]
10.6%: viability change [6]

C[C@@H](N)Cc1cnc[nH]1
inactive: outcome [1] | Potency [2] | outcome [3] | Potency [4] | activation [5] 1.12% | outcome [7] | outcome [8] | outcome [9] | outcome [10] | outcome [11] | outcome [12] | Potency [13] | Potency [14] | outcome [15] | Potency [16] | outcome [17]

C[C@]12CCC3C(CC[C@H]4C[C@H](O)CC[C@]34C)C1CC[C@@H]2C(=O)CO (stereo not given in full)
inactive: outcome [1] | Potency [2] | outcome [3] | Potency [4] | activation [5] 1.56% | outcome [7] | outcome [8] | outcome [9] | outcome [10] | outcome [11] | outcome [12] | Potency [13] | Potency [14] | outcome [15] | Potency [16]

Clc1cnc(Oc2ccc(Oc3ncc(Cl)cc3Cl)cc2)c(Cl)c1
inactive: outcome [1] | Potency [2] | outcome [3] | Potency [4] | outcome [6] | outcome [7] | outcome [8] | outcome [9] | outcome [10] | outcome [11] | outcome [12] | Potency [13] | outcome [15] | Potency [16]
3.25%: viability change [6]

CC(=O)[O][Hg][c]1ccccc1
active: Potency [18] 10 µM | Potency [19] 7.94 µM | Potency [20] 2.24 µM [inconclusive]

c1ccc2sc(C3(N4CCCCC4)CCCCC3)cc2c1
inactive: outcome [1] | outcome [3] | Potency [4] | activation [5] -13.1% | outcome [6] | outcome [7] | outcome [8] | outcome [9] | outcome [10] | outcome [11] | outcome [12] | Potency [13] | Potency [14] | outcome [15] | Potency [16] | outcome [17]
-6.89%: viability change [6]

COc1ccc2c(c[n+](C)c3c4cc5c(cc4ccc23)OCO5)c1OC
inactive: outcome [1] | Potency [2] | outcome [3] | Potency [4] | activation [5] 0.625% | outcome [7] | outcome [8] | outcome [10] | outcome [11] | Potency [13] | Potency [14]

CC[C@@]1(O)C(=O)OCc2c1cc1n(c2=O)Cc2cc3ccccc3nc2-1
active: Potency [4] 0.461 µM
inactive: outcome [1] | Potency [2] | outcome [3] | activation [5] -0.188% | outcome [7] | outcome [8] | outcome [9] | outcome [10] | outcome [11] | outcome [12] | Potency [13] | Potency [16] | outcome [17]

CN[C@@H]1C[C@@H](c2ccc(Cl)c(Cl)c2)c2ccccc21
active: Potency [4] 23.1 µM | Potency [16] 20 µM
inactive: outcome [1] | outcome [3] | activation [5] 29.8% | outcome [6] | outcome [7] | outcome [8] | outcome [9] | outcome [10] | outcome [11] | outcome [12] | Potency [13] | Potency [14]
3.66%: viability change [6]

C[N+]1(C)C2CCC1CC(OC(=O)C(CO)c1ccccc1)C2 (stereo not given)
inactive: outcome [1] | Potency [2] | outcome [3] | Potency [4] | outcome [6] | outcome [7] | outcome [8] | outcome [9] | outcome [10] | outcome [11] | outcome [12] | Potency [13] | Potency [14] | outcome [15] | Potency [16]
9.4% and 1.15%: viability change [6]

C[C@]12N[C@H](Cc3ccccc31)c1ccccc12
0.285%: viability change [6]
inactive: outcome [1] | Potency [2] | outcome [3] | Potency [4] | outcome [6] | outcome [7] | outcome [8] | outcome [9] | outcome [10] | outcome [11] | outcome [12] | Potency [13] | outcome [15] | Potency [16]

O=C1CCCN1CC#CCN1CCCC1
3.92%: viability change [6]
inactive: Potency [2] | outcome [3] | Potency [4] | activation [5] 3.06% | outcome [6] | outcome [7] | outcome [8] | outcome [9] | outcome [10] | outcome [11] | outcome [12] | Potency [13] | outcome [15] | Potency [16] | outcome [17]
